# Measurements as given in PubChem BioAssay (NCATS).
# Records with an inconclusive call do not appear. A call without a number means that no potency is given here. Calls of active or inactive are those of the source. Calls come from the whole dose curve; as a rule, active = well fitted inhibition curve with a large enough effect; inconclusive = small, poorly fitted or top-dose-only effect; inactive = no such curve, though single readings can be large or run the other way.
# Assay: P-glycoprotein substrates identified in KB-3-1 adenocarcinoma cell line, qHTS therapeutic library screen (AID 1346986); note: nearly all actives have a fitted effect of over 60% in size
# Conditions: KB-3-1 parental cells viability, CellTiter-Glo, 72 h; series mostly up to 44.5 µM
# Experimental: The ATP-binding cassette transporters P-glycoprotein (P-gp) is known to limit brain penetration of many chemotherapy drugs. […] We used the CellTiter-Glo viability assay to test library compounds against the parental KB-3-1 human cervical adenocarcinoma cell line and the colchicine-selected sub-line KB-8-5-11 that over-expresses P-gp. KB-8-5-11 cells were also tested in the presence of a P-gp inhibitor (tariquidar) to assess reversability of transporter-mediated resistance. Of the tested compounds, a total of 90 P-gp substrates were identified including 55 newly identified P-gp substrates. Substrates were confirmed using an orthogonal killing assay against HEK-293 cells transfected with P-gp. As exemplars, we confirmed that AT7159 (cyclin-dependent kinase inhibitor); AT9283, (Janus kinase 2/3 inhibitor); ispinesib (kinesin spindle protein inhibitor); gedatolisib (PKI-587, phosphoinositide 3-kinase/mammalian target of rampamycin inhibitor); GSK-690693 (AKT inhibitor); and KW-2478 (heat shock protein 90 inhibitor) were substrates , and direct ATPase stimulation was assessed. ABCG2 was also found to confer high levels of resistance to AT9283, GSK-690693 and gedatolisib, while ispinesib, AT7519 and KW-2478 were weaker substrates.
# The HeLa derivative cell line, KB-3-1, and its colchicine-selected, P-gp-overexpressing subline, KB-8-5-11 were maintained in DMEM with 10% FCS and Pen/Strep with glutamine at 37 degree C in 5% CO2. For KB-8-5-11 cells, colchicine was added to the medium at a concentration of 100 ng/mL. HEK-293 cells transfected with empty vector (pcDNA) or vector containing human ABCB1 (MDR-19) or ABCG2 (R-5) have been described previously (Robey, Lin, Qiu, Chan & Bates, 2011) and were maintained in EMEM supplemented with 10% FCS, Pen/Strep and glutamine with 2 mg/ml G418 to select for the expression of the transporter. Cultures were confirmed to be free of mycoplasma infection using the MycoAlert Mycoplasma Detection Kit (Lonza, Walkersville, MD). For the screen, assay medium was identical to culture medium except for KB-8-5-11 where colchicine was excluded from the medium.
# All cell lines were plated into 1536-well plates at 500 cells/well in 5 uL media. Compounds were then pinned in dose-response using a 1536-head pin tool (Kalypsis, San Diego, CA) and plates were incubated at 37 degree C in 5% CO2 for an additional 72 h. CellTiter-Glo reagent (Promega) was dispensed into the wells, incubated for 5 min and luminescence was read on a ViewLux instrument (Perkin-Elmer). Cytotoxic compounds were defined as those that yielded a curve class of -1.1, -1.2, -2.1, -2.2, -2.3, or -2.4, a maximum response of >50% and an AC50 of < 10 uM. Cherry-picked hits from screening analysis were tested with both the KB pair of cell lines, and the pcDNA (empty vector control) and MDR-19 (P-gp overexpressing) pair were tested, in the absence and presence of tariquidar.
Compound,Potency,outcome
C/C(=C\CCC(C)CCO)C(=O)OC[C@H]1O[C@@H](O[C@@H]2OC=C(C(=O)O)[C@H]3CC[C@](C)(O)[C@@H]23)C(O)[C@@H](O)C1O (stereo not given in full),inactive,–
CC(C)CC(=O)NCCn1cc(C(=O)O)c(=O)cc1C(O)c1ccccc1 (stereo not given),inactive,–
C=C(C)[C@@H]1CC[C@]2(CO)CC[C@]3(C)[C@H](CC[C@@H]4[C@@]5(C)CC[C@H](O)C(C)(C)[C@@H]5CC[C@]43C)[C@@H]12,inactive,–
CCCCNc1nc(N)c2[nH]c(=O)n(Cc3ccc(OCCN(C)C)nc3)c2n1,inactive,–
C=CCC1=C[C@]2(OC)[C@H](C)[C@@H](c3ccc(OC)c(OC)c3)O[C@]2(OC)CC1=O,inactive,–
COC(=O)C1=CO[C@@H](O[C@@H]2O[C@H](CO)[C@@H](O)[C@H](O)[C@H]2O)[C@H]2[C@@H]1[C@H](O)C[C@]2(C)O,inactive,–
C=C1CCc2occ(C)c2[C@H]2[C@H]1[C@@]13O[C@@]1(C[C@@H](C)[C@H]3OC(C)=O)[C@H]1O[C@@]21C,inactive,–
C=CC(C)(O)CC/C=C(\C)C(=O)O[C@@H]1[C@@H](O)[C@H](OC(C)(C=C)CC/C=C(\C)C(=O)O)O[C@H](CO)[C@H]1OC(=O)/C(C)=C/CCC(C)(O)C=C (stereo not given in full),inactive,–
CC1=C2C(=O)C=C(CO)C2[C@H]2OC(=O)[C@H](C)[C@@H]2[C@@H](OC(=O)Cc2ccc(O)cc2)C1 (stereo not given in full),inactive,–
CC[C@H](C)[C@H](NC(=O)[C@H](Cc1ccc(O)cc1)NC(=O)[C@@H](N)C(C)C)C(=O)N[C@@H](Cc1cnc[nH]1)C(=O)N1CCC[C@H]1C(=O)N[C@@H](Cc1ccccc1)C(=O)O,–,inactive [at 5.11 µM]
CC(=O)OC12CC(C)C(OC(=O)c3ccccc3)C1/C=C(/C)C(OC(=O)c1ccccc1)CC(=O)C(C)(C)/C=C/C(C)C2=O (stereo not given),inactive,–
CC1=COC(OC2OC(CO)C(O)C(O)C2O)C2C(CO)CC(OC(=O)/C=C/c3ccc(O)cc3)C12 (stereo not given),inactive,–
CC1=C(CC/C(C)=C/C(=O)O)[C@@]2(C)CCCC(C)(C)C2CC1=O (stereo not given in full),inactive,–
CC1=CC(=O)[C@]2(O[C@@H]3O[C@@H](C)[C@H](O)[C@@H](O)[C@H]3O)C=CO[C@@H](O[C@@H]3O[C@H](CO)[C@@H](O)[C@H](O)[C@H]3O)[C@H]12,inactive,–
CC1CC(=O)C2=C(O1)OC1(C)CCC3C(C)(C)C4OC4C(=O)C3(C)C1C2 (stereo not given),inactive,–
O=C(O)CCc1cc2ccoc2cc1O[C@@H]1O[C@H](CO)[C@@H](O)[C@H](O)[C@H]1O,inactive,–
C[C@@H]1O[C@@H](O[C@@H]2[C@@H](O)[C@H](O[C@H]3[C@H](O[C@H]4CC[C@@]5(C)C(CC[C@]6(C)C5CC=C5[C@@H]7CC(C)(C)CC[C@]7(C(=O)O[C@@H]7O[C@H](CO)[C@@H](O)[C@H](O)[C@H]7O)CC[C@]56C)C4(C)C)O[C@H](C(=O)O)[C@@H](O)[C@@H]3O)OC[C@H]2O)[C@H](O)[C@H](O)[C@H]1O (stereo not given in full),–,inactive [at 9.29 µM]
C[C@@H](CC[C@@H]1[C@@]2(C)CCCC(C)(C)C2CC[C@@]1(C)O)CC(=O)O (stereo not given in full),inactive,–
CC1=C2CC(C)(C)CC2C(O)C2=C(C1)C(=O)OC2O (stereo not given),inactive,–
CC(C)(O)C(O)C(=O)OCc1ccc(O[C@@H]2O[C@H](CO)[C@@H](O)[C@H](O)[C@H]2O)cc1 (stereo not given in full),inactive,–

Compound,Potency,outcome
CCC(C)/C=C(C)/C=C/C1=CC2=C(Cl)C(=O)C(C)(O)C(=O)C2(O)C(OC)O1 (stereo not given),inactive,–
CO[C@H]1c2cc(C(C)C)c(O)c(O)c2[C@@]23CCCC(C)(C)C2[C@@H]1OC3=O (stereo not given in full),inactive,–
COc1ccnc(CCc2nc3ncccc3[nH]2)c1,inactive,–
C=C(CO)C(=O)O[C@H]1C[C@@]23O[C@@H]2CC/C(=C/[C@H]2OC(=O)C(=C)[C@H]12)CO[C@H]3O,inactive,–
CN1CCN(C2=Nc3ccccc3Nc3ccc(O)cc32)CC1,inactive,–
CC(=O)O[C@@H]1CC2C(C)(C)C(=O)C=C[C@]2(C)C2CC[C@]3(C)C(=CC(=O)[C@@H]3c3ccoc3)[C@@]21C (stereo not given in full),inactive,–
C[C@@]1(O)[C@H](O)[C@@H](CO)O[C@H]1n1cnc2c(=O)[nH]c(N)nc21,inactive,–
C[C@H](O)C(O)(C(=O)OCc1ccccc1NC(=O)CCC(N)C(=O)O)[C@H](C)O (stereo not given in full),inactive,–
C=C1C(=O)OC2CC(COC(=O)C(C)C)=C(C(C)CCCOC(C)=O)[C@@H](OC(C)=O)C12 (stereo not given in full),inactive,–
CC1(C)C2CCC1(C)C(OC(=O)C(O)(CC(=O)O)CC(=O)O)C2 (stereo not given),inactive,–
CC(CCc1ccc(O)cc1)O[C@@H]1O[C@H](CO[C@@H]2OC(CO)[C@H](O)[C@H]2O)[C@@H](O)[C@H](O)[C@H]1O (stereo not given in full),inactive,–
CSC(=O)OCC1=C[C@@H]2OC(=O)C3=CO[C@@H](O[C@@H]4O[C@H](CO)[C@@H](O)[C@H](O)[C@H]4O)[C@H]1[C@@H]32,inactive,–
COc1c2c(c(C)c3c1C(=O)OC3)OC1(C)CC(O)C34OC(OC)(CCC3(C)C1C2)OC4(C)CO (stereo not given),inactive,–
CC1=C[C@H](O)[C@H]2C(C)(C)CCC[C@]2(C)[C@@]1(O)CO,inactive,–
C[C@@H]1O[C@@H](O[C@H]2[C@H](OC(=O)[C@]34CCC(C)(C)C[C@H]3C3=CCC5[C@@]6(C)C[C@@H](O)[C@@H](O[C@@H]7O[C@H](CO)[C@@H](O)[C@H](O)[C@H]7O)[C@@](C)(CO)C6[C@H](O)C[C@@]5(C)[C@]3(C)CC4)OC[C@H](O)[C@@H]2O)[C@H](O)[C@H](O[C@@H]2OC[C@](O)(CO)[C@H]2O)[C@H]1O[C@@H]1OC[C@@H](O)[C@H](O[C@H]2O[C@H](C)[C@@H](O)[C@H](O)[C@@H]2O)[C@H]1O (stereo not given in full),–,inactive [at 9.29 µM]
CC(C)NC(=O)c1ccc(C#Cc2ccncc2)cn1,inactive,–
O=C(O)/C=C/c1ccc2occc2c1O[C@@H]1O[C@H](CO)[C@@H](O)[C@H](O)[C@H]1O,inactive,–
Cc1cccc(-c2nn3c(c2-c2ccnc4ccc(C(N)=O)cc24)CCC3)n1,inactive,–
COc1cc(C2CC(=O)Nc3c2cc(Br)c2ccccc32)cc(OC)c1OC (stereo not given),inactive,–
C=Cc1cc2oc(-c3ccc(O)c(F)c3)nc2cc1O,inactive,–
